# Results published in the supplement of paper PMC6555819.
# Columns and labels:
# Assay in all cases: PBM binding z-score (relative to random genomic background probes); higher = stronger binding; sequences stand for … in GC…GCGATTGACAGCGTAGAATGAAGG
# [1] = system: RARb homodimer (NR concentration 270 nM)
# How it was run: (§1)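 Each nuclear receptor dimer, without ligand, was incubated for 1 h on custom Agilent 4×180K protein-binding microarrays. Binding was detected with antibodies against each partner (one per run), and scanned fluorescence was regression-normalized. The binding z-scores are referenced to random human genomic background probes.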
# [2] = system: RARg:RXRa (NR concentration 270 nM, RXRa partner concentration 90 nM)
# How it was run: as §1
# [3] = system: RARg homodimer (NR concentration 270 nM)
# How it was run: as §1
# [4] = system: RXRa DBDmut IVT, anti-RXR (DBD mutation: RXRa K156A/R161A, NR concentration 90 nM)
# How it was run: as §1
# [5] = system: RXRa homodimer (NR concentration 180 nM)
# How it was run: as §1
# [6] = system: THRa:RXRa (NR concentration 90 nM, RXRa partner concentration 90 nM)
# How it was run: as §1
# [7] = system: THRa homodimer (NR concentration 90 nM)
# How it was run: as §1
# [8] = system: VDR:RXRa (NR concentration 270 nM, RXRa partner concentration 90 nM)
# How it was run: as §1
# [9] = system: VDR homodimer (NR concentration 270 nM)
# How it was run: as §1
Sequence,PBM binding z-score [1],PBM binding z-score [2],PBM binding z-score [3],PBM binding z-score [4],PBM binding z-score [5],PBM binding z-score [6],PBM binding z-score [7],PBM binding z-score [8],PBM binding z-score [9]
AGTCAAAGTTCGGGACGAGGTAACGTAAAGCACG,0.989,2.06,1.49,0.847,1.07,2.89,1.13,0.784,0.532
CAAACTAGGTCCAAGGTCAAAGTCGAGCCAACCA,3.79,3.98,3.24,2.47,4.04,3.64,2.62,4.04,3.42
TCGAGTAGGTTAGTCGCGGCATTCAGCCAACATA,-0.376,-0.336,-0.495,-0.209,-0.0361,-0.287,-1.14,-0.415,-0.682
CCAGACAGGTGAAAGCTAACTCAGTCTGGTACGC,-0.273,0.135,0.254,-0.328,0.326,-0.0859,-0.832,-0.274,-0.146
CGAACGAGAGCATGAGTTGATAGCAAATGCCGAT,-0.657,-0.0472,0.132,0.193,-0.065,-0.724,-1.07,-0.244,0.244
ATCTCTAGGTAACAAATTCAGTGAAAGAGAGGAC,0.688,0.707,0.762,-0.0663,0.508,1.02,0.762,0.375,0.435
ATCTCTAGGTAAGACTCAGTGCAGTGAAGAACGC,0.192,0.0414,0.117,-0.00244,0.00631,0.285,0.26,-0.0962,0.24
TCATATAGCTAAATGCTAGGTGAAAGTCCGATCT,0.184,0.0741,0.129,0.952,0.435,0.577,-0.00445,0.429,-0.29
ATCGAAAGGTCGAGGTGCGTATAGAGAAAGGGAA,2.47,4.3,4.33,0.96,4.37,1.77,-0.562,2.16,0.304
CGAACTAGGACAAGGACAGTGAATCTCCGCACGC,0.532,0.083,0.606,0.343,0.0441,1.8,1.32,-0.159,0.0217
TCTTGTAGATCAATAGAGGTTAAGAACGTGCGCT,1.05,0.792,0.716,0.923,1.54,2.33,-0.182,1.27,0.37
TCGAGTAGGTTAGTCCGGGCATTCAGCCAACATA,0.125,-0.242,-0.282,0.0956,-0.186,0.527,-0.31,0.223,-0.163
ACTAGTTGGTCAGCTGAGGTCTCACACAATTCGG,1.08,0.511,0.774,0.296,0.296,2.7,0.829,0.0458,-0.0195
GCTCGTAGGACAAGGTCAGAGCTTTGTCCGTAGA,2.93,2.95,3.49,0.281,2.55,2.64,0.975,1.4,0.106
CCTACTGGGCCACGGTCATTGATCAGTCAAAGCA,1.5,0.43,0.896,-1.25,-0.391,0.204,-0.144,-0.388,-0.135
CCGACTGGGGCCTAAGGTTACCATAAGCCAGCCC,1.1,0.451,-0.117,-0.875,0.652,2,1.26,-0.158,0.0794
TCTATTAGTTGGAGGGCAACCGACGAGTCCGTTT,1.31,0.442,0.781,1.47,0.834,0.528,0.592,1.27,1.86
TCGTGTAGGTTACCAATGGGGCATTCAGCTTTCT,1.15,1.46,0.613,0.901,0.634,0.276,0.371,0.608,-0.0857
GCTAGCAGGCCATTTGGGTGACTCAATGACGGGC,-0.273,-0.23,0.0183,-0.541,-0.076,0.189,-0.653,-0.749,-0.481
GGTTGTAGATCAAGGTTAAGAAAGACTAAGCTAA,0.97,0.695,0.809,0.0764,0.901,1.53,0.54,0.833,0.584
TCATTTAGGTAAACAGGTGAAAGTCCGTAAGTTA,1.09,0.646,0.406,1.59,0.903,1.52,1.13,1.26,0.754
CGTCCAAGGTCTTAGGAGGTCAGTGAAGACAGAT,3.12,2.51,2.68,0.709,2.01,4.13,1.15,2.89,1.33
CGTCCAACGTCAAAGGTCAGTGAAGAGATGACGG,4.22,4.66,5.08,0.458,5.09,2.5,0.106,2.8,0.685
TGAATGAGGTTATAAGATTAGGGAACGTTGCAAA,0.24,1.43,1.01,0.551,1.87,1.68,0.15,1.12,0.323
CTACCAAGATGAACAAGGTCGTTGATTACTATTC,1.24,0.579,0.551,1.52,0.837,1.77,1.54,2.52,2.53
CAAACTAGGTCACAGAGGTCAAAGTCCGTGCGTA,5.8,7.58,7.69,3.5,8.16,4.79,3.15,8.16,7.24
TTACCAAGGTGAAGGTCGTTGAACCCTCTGTAGA,2.16,1.94,1.52,0.243,3,2.74,1,,1.63

Sequence,PBM binding z-score [1],PBM binding z-score [2],PBM binding z-score [3],PBM binding z-score [4],PBM binding z-score [5],PBM binding z-score [6],PBM binding z-score [7],PBM binding z-score [8],PBM binding z-score [9]
CCTTACGGGTCACTGACACGTTATAGCATTTGGA,2.9,4.76,4.47,2.05,4.94,2.5,0.436,3.23,0.844
TTACCAAGGTGAAAGGGCGTTGATGCACGCCTTG,1.2,1.59,0.688,-0.264,2.14,1.99,0.369,0.61,0.227
ACTAGCAGGCAAAGTTTGGGTCACTCAAACAAAG,1.61,0.87,0.559,-0.386,0.711,2.14,0.949,0.478,0.233
TCTAGTTGGTCACGGATGTCACACACGACGGGTA,1.57,1.43,1.91,0.683,1.15,0.409,0.417,1.18,0.656
CGTCCAAGGTCAATGATAGGTCAGTGAAAGCATT,4.99,7.81,7.06,3.55,6.04,4.03,2.44,5.02,2.61
CTACCAAGGTGACCAAGGTCGTTGATTACTATTC,1.86,1.47,1.08,1.1,1.66,2.92,1.76,5.32,2.06
TCTATTAGTTGATTAGGGCACCCGAAACAGCGGA,0.537,0.623,0.797,1.22,0.445,0.654,0.582,0.698,0.203
CCTAGCACGCCAATCTGGGTCACTCAAGGCTTGA,1.94,0.768,0.494,0.349,0.974,2.61,0.789,,0.435
ATCGAAAAGTCGACGAGGTGAGTATACACCGTTT,0.0886,0.532,0.571,-0.248,0.751,1.74,0.716,0.461,-0.201
TCAGACAGGTGAAGATAACTCAGGTACGCAGTCG,0.661,0.712,0.748,1.15,1.13,0.737,0.4,0.709,0.623
TCTCTGAGGACACGAAGGTCAGAGCTTTCCAGAG,3.87,3.32,3.9,1.21,1.92,4.11,4.02,2.6,1.71
GCTGCTAGGTCAACTGATGGTCAGCTTAAGCTCG,3.69,5.24,5.28,1.76,3,3.07,0.988,1.62,-0.0541
TCTGCTCGGTCAGTTGGTCAGCTAACGAGCTGCC,1.35,0.987,1.71,-0.175,-0.299,-0.381,-0.999,-0.549,-0.918
TATACAGGGTCAAAAGCCAGAGTACGAATGTCGA,2.74,4.82,4.2,2.54,5.88,3.04,0.446,4.1,2.71
CCTAGCAGGCCAATCTGGGTCCCTCAAGGCTTGA,-0.121,-0.601,-0.841,-0.491,-0.782,0.746,-0.658,-0.831,-0.612
ATCTCTAGGTAAGACTCACTTCAGTGAAGAACGC,-0.0357,-0.204,0.301,0.173,-0.184,0.282,0.429,0.175,-0.111
AATACAGGGTCTTCGTAGGCCAGAGTACGCACAG,0.449,0.222,0.45,0.168,0.437,1.6,-0.387,0.0684,0.396
CAGCCTAGGTCAGGGTCAGTATAGGAGGAACGTT,4.16,4.27,4.84,0.854,3.67,3.39,1.53,2.7,1.31
CCTACTCGGCCACGAAAGGTCATTGATTCAGTGA,4.79,4.8,4.78,0.99,5.02,3.53,1.03,4.1,2.62
ACTATTAGTTGAGACGACGGCAACCGATAGGTTG,-0.491,0.00753,0.223,-0.0527,0.0138,-0.529,-0.596,,-0.117
ACTCTTAGTTGAGACGAGGGCAACCGATAGGTTG,1.14,0.56,0.695,0.403,0.46,2.59,0.356,,0.844
GCGACTGGGGCATCAGCAGGTTACCTTAACTTAA,0.872,0.268,0.175,0.145,0.259,1.8,2.05,-0.355,-0.071
TCTTGTAGATCAGCCGGTTAAGAAAGCTGGCCAA,-0.307,-0.542,-0.822,0.73,-0.222,-0.482,-0.883,-0.00365,-0.659
CTCGAAAGGTCGTGCTCAGGCGAGTATACCAAAC,2.65,4.35,3.64,1.3,4.75,2.88,-0.037,2.96,0.812
ACTAATAGTTGACTTAGGGCAACCGATACGACGC,0.958,0.412,0.996,0.674,0.408,1.6,0.383,0.357,0.15
ATCTCTAGGTAAGACTCATTTCAGTGAAGAACGC,0.362,-0.0496,0.0938,0.594,-0.0279,0.358,0.931,0.308,0.563
